Assay results from PubChem BioAssay (NCATS).
Values without a mark were called inactive. Results filed as inconclusive are left out. Entries that show only a call come without a potency. Active and inactive are the calls of the source. Unless noted, calls follow the shape of the dose curve; as a rule, active = well fitted curve in the direction sought with a large enough effect; inconclusive = small, poorly fitted or top-dose-only effect, or another doubt; inactive = no such curve, though single readings can be large; an effect the other way counts as inactive or inconclusive.

Experiments:
[1] = target: Nuclear receptor subfamily 1 group I member 3 (Homo sapiens) (UniProt Q14994); test: Primary qHTS for antagonist of constitutive androstane receptor (CAR) against the NCATS DSHEA and TCM libraries (AID 1794836);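 also: HepG2 cells stably expressing hCAR with CYP2B6 luciferase reporter stimulated by CITCO; series mostly up to about 40 µM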
Method in brief: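 Antagonist mode: CAR reporter luminescence (ONE-Glo) in HepG2-CYP2B6-hCAR cells stimulated with 48 uM CITCO (final) over 24 h at 37 C, compounds titrated; viability read first by CellTiter-Fluor fluorescence.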

[2] = NCATS anti-infectives library activity on HEK293 viability as a counter-qHTS vs the C. elegans viability qHTS (AID 1745854);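 also: HEK293 cells exposed to compounds for 24 hr before the viability read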
Method in brief: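 Compound titrations (final up to 41.7 uM) were incubated with HEK293 cells for 24 hr at 37C under 5% CO2. Viable cells were quantified with CellTiter-Glo after 10 min at ambient temperature.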

[3] = target: Cytochrome P450 1A2 (Homo sapiens) (UniProt P05177); test: p450-cyp1a2 (AID 410; calls by dose curve; also: potency is read from the fitted curve at half-maximal effect)
Method in brief: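 Read-out is luminescence from luciferin produced by CYP1A2 demethylation of Luciferin-ME (100uM, at Km). Detection reagent stopped the 60 min NADPH-dependent reaction; signals were normalized to 57 uM furafylline.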

[4] = target: Glucocorticoid receptor (Homo sapiens) (UniProt P04150); test: GR-GFP Redistribution (AID 450;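 active = compounds whose dose series gives a full or clear partial fitted curve of increased nuclear translocation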; also: potency is read from the fitted curve at half-maximal effect); settings: U2OS GR-GFP nuclear translocation, laser cytometry, 2 h
[5] = target: Glucocorticoid receptor (Homo sapiens) (UniProt P04150); test: GR-EFC Redistribution (AID 451; calls by dose curve; also: potency is read from the fitted curve at half-maximal effect); settings: CHO-K1 GR-EFC translocation, beta-gal luminescence, 2 h
Method in brief: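 Translocation of GR-ED fusion to nuclear EA restores b-gal, read by luminescence after 1 h room-temperature detection. Engineered CHO-K1 biosensor cells, 1,000/well, exposed 2 h at 37 C to titrations up to 46 uM final.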

[6] = target: Cytochrome P450 3A4 (Homo sapiens) (UniProt P08684); test: qHTS Assay for Activators of Cytochrome P450 3A4 (AID 885); also: nearly all actives have a fitted effect of over 65% in size
Method in brief: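 Using 20nM recombinant human CYP3A4 in potassium phosphate (200mM), substrate Luciferin-PPXE at 25uM, luminescent luciferin detection followed a 60-min RT NADPH reaction; data scaled to 57 uM ketoconazole.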

[7] = target: Cytochrome P450 2D6 (Homo sapiens) (UniProt P10635); test: qHTS Assay for Inhibitors and Substrates of Cytochrome P450 2D6 (AID 891); also: potency is read from the fitted curve at half-maximal effect; nearly all actives have a fitted effect of over 60% in size
Method in brief: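 Luminescent read-out of luciferin formed by 5 nM human CYP2D6 demethylating 30 uM Luciferin-ME EGE (Km level) over 60 min at room temperature after NADPH regeneration addition. Data normalized to full inhibition by 1.43 uM quinidine.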

[8] = target: DNA dC->dU-editing enzyme APOBEC-3G (Homo sapiens) (UniProt Q9HC16); test: qHTS for inhibitors of Vif-A3G interactions: Validation (AID 588379)
Method in brief: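 Yellow fluorescence (Ex 488, Em 500-530) of Vif-coexpressing HeLa A3G-eYFP cells, scanned by Acumen cytometer, reports blocked A3G degradation. Cells plated at 700/well overnight at 37 deg C before compound addition, then a further overnight compound incubation at 37 deg C.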

[9] = Viability counterscreen for agonist of constitutive androstane receptor (CAR) against the NCATS DSHEA and TCM libraries (AID 1794838)
Method in brief: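 HepG2-CYP2B6-hCAR cells (2,500/well) attached 5 h, then got compounds plus 0.75 uM PK11195 final. After 24 h at 37C, viability read by CellTiter-Fluor fluorescence (Ex/Em 405/540 nm).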

[10] = target: Nuclear receptor subfamily 1 group I member 3 (Homo sapiens) (UniProt Q14994); test: Primary qHTS for agonist of constitutive androstane receptor (CAR) against the NCATS DSHEA and TCM libraries (AID 1794839); settings: Potency: CAR antagonist co-added at 0.75 µM unless noted; also: potency is read from the fitted curve at half-maximal effect
Method in brief: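 HepG2-CYP2B6-hCAR cells (2,500/well) were attached for 5 h, then treated for 24 h at 37 °C with compounds plus 0.75 µM PK11195. Luciferase luminescence (ONE-Glo) was read, with CellTiter-Fluor viability (Ex/Em 405/540 nm).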

[11] = HepG2 viability counterscreen (readout 2: ATP content) against the NCATS DSHEA and TCM libraries (AID 1794840);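 also: HepG2 cells exposed to substances for about 24 h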
Method in brief: (§1)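 HepG2 cells (1,000 cells/well) attached ~4 h, then treated ~24 h at 37C with substances. Protease activity read by GF-AFC (25 uM final, 30 min, Ex/Em 380/510 nm); ATP content then by CellTiter-Glo luminescence.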

[12] = HepG2 viability counterscreen (readout 1: protease activity) against the NCATS DSHEA and TCM libraries (AID 1794841);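 also: cells exposed to compounds for about 24 h before the protease read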
Method in brief: as §1

[13] = target: Cytochrome P450 2D6 (Homo sapiens) (UniProt P10635); test: qHTS for inhibitors of CYP2D6 against the NCATS DSHEA and TCM libraries (AID 1919972); also: potency is read from the fitted curve at half-maximal effect
Method in brief: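 qHTS, concentration–response format with most substances from 19.5 nM. CYP2D6 + pro-luciferin substrate, 15 min with compound, then 1x NADPH regen, 30–45 min RT dark. Glo detection 30 min, luminescence. Quinidine control.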

[14] = target: Cytochrome P450 2C19 (Homo sapiens) (UniProt P33261); test: qHTS for inhibitors of CYP2C19 against the NCATS DSHEA and TCM libraries (AID 1919974)
Method in brief: (§2)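 Isoform-specific enzyme and substrate levels; enzyme-free wells as background. Reaction: 1x NADPH regenerating system, 30-45 min, room temperature, shielded from light; luminescent detection reagent added, 30 min.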

[15] = KB-3-1 P-gp reporter qHTS against the NCATS DSHEA and TCM libraries (AID 1919975)
Method in brief: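 Parental KB-3-1 human cervical adenocarcinoma cells (500 cells/well, DMEM + 10% FBS) were treated with substances for ~72 h at 37C; viability was read by CellTiter-Glo luminescence.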

[16] = qHTS Counterscreen for compound interference against the NCATS DSHEA and TCM libraries (AID 1919978); settings: firefly luciferase detection reagent interference, luminescence
Method in brief: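 D-luciferin (1 uM final) or 100 mM potassium phosphate buffer alone was preincubated 15 min at RT with compounds (19.5 nM to 39.8 uM final). Luciferin detection reagent was then added and luminescence read after 30 min at RT.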

[17] = Dual reporter qHTS for agonist of Pregnane X Receptor (hPXR) against the NCATS DSHEA and TCM libraries: Fluorescence readout (AID 1920058)
Method in brief: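 In this qHTS counter-read, reporter-bearing HepG2 cells in charcoal-stripped serum received substances for approximately 24 h before viability was assessed fluorometrically with CellTiter-Fluor.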

[18] = target: Nuclear receptor subfamily 1 group I member 2 (Homo sapiens) (UniProt O75469); test: Dual reporter qHTS for agonist of Pregnane X Receptor (hPXR) against the NCATS DSHEA and TCM libraries: Luminescence readout (AID 1920059)
Method in brief: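 Luminescent PXR reporter read (ONE-Glo) after a CellTiter-Fluor viability read, following 24 h, 37C treatment of HepG2 cells stably carrying hPXR-Luc.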

[19] = target: Nuclear receptor subfamily 1 group I member 2 (Homo sapiens) (UniProt O75469); test: Dual reporter qHTS for antagonist of Pregnane X Receptor (hPXR) against the NCATS DSHEA and TCM libraries: Luminescence Readout (AID 1920060)
Method in brief: (§3)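 Rifampicin-stimulated (2 uM final) hPXR-luciferase HepG2 cells were treated for 24 h with DSNP/TCM substances. Viability came from CellTiter-Fluor fluorescence, reporter activity from ONE-Glo luminescence.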

[20] = target: Cytochrome P450 2C9 (Homo sapiens) (UniProt P11712); test: qHTS for inhibitors of CYP2C9 against the NCATS DSHEA and TCM libraries (AID 1919973); also: potency is read from the fitted curve at half-maximal effect
Method in brief: as §2

[21] = Dual reporter qHTS for antagonist of Pregnane X Receptor (hPXR) against the NCATS DSHEA and TCM libraries: Fluorescence Readout (AID 1920061)
Method in brief: as §3

[22] = KB-8-5-11 P-gp reporter qHTS against the NCATS DSHEA and TCM libraries (AID 1919977)
Method in brief: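 P-gp-overexpressing KB-8-5-11 cells (500/well) were plated in colchicine-free DMEM with 10% FBS, attached ~4 h, then exposed to substance titrations for ~72 h at 37C. Viability was read by CellTiter-Glo luminescence.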

[23] = target: Peroxisome proliferator-activated receptor delta (Homo sapiens) (UniProt Q03181); test: qHTS assay for small molecule agonists of peroxisome proliferator-activated receptor delta signaling (AID 588534; calls by dose curve)
Method in brief: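 EC50 and efficacy values derive from Hill fits of a concentration series in a beta-lactamase reporter cell assay. Exposure is 18 hrs at 37 C, with CCF4 fluorescence as the readout.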

Chain of Nuclear receptor subfamily 1 group I member 2 (Homo sapiens) (O75469 whole entry, looked up): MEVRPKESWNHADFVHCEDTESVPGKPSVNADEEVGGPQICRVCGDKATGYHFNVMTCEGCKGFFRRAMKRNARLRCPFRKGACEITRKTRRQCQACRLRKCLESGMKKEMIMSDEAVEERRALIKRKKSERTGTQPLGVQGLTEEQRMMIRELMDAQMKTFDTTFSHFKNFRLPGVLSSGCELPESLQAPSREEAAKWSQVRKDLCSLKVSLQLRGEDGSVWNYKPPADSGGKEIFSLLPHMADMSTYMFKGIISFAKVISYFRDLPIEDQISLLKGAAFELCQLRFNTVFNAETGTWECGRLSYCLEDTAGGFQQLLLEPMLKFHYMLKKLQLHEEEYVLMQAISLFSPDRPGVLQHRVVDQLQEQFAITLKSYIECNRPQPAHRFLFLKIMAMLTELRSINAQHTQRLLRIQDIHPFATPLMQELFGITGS
Chain of Nuclear receptor subfamily 1 group I member 3 (Homo sapiens) (Q14994 whole entry, looked up): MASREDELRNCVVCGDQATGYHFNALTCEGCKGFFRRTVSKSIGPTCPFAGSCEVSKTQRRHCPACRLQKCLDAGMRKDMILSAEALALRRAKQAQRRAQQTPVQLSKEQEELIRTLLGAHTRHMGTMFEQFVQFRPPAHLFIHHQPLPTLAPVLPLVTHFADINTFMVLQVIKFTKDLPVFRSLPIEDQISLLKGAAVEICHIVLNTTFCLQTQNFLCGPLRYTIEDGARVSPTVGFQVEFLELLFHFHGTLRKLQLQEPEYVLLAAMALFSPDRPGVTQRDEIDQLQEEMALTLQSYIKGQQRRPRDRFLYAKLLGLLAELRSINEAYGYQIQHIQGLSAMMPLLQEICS
Chain of Cytochrome P450 2C19 (Homo sapiens) (P33261 whole entry, looked up, canonical isoform): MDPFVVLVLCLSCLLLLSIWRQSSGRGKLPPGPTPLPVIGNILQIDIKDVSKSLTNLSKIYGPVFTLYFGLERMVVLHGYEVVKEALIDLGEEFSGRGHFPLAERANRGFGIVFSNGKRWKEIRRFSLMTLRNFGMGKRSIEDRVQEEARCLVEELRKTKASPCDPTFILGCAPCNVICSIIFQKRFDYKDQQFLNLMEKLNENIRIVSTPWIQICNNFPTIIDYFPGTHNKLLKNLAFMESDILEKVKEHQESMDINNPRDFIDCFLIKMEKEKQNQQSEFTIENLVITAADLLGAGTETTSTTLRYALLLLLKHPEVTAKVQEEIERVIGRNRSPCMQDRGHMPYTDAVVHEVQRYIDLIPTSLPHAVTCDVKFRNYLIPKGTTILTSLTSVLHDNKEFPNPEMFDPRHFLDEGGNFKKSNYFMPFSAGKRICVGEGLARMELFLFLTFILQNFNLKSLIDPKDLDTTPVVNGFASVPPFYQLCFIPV
Chain of Glucocorticoid receptor (Homo sapiens) (P04150 whole entry, looked up, the tested form may be a part): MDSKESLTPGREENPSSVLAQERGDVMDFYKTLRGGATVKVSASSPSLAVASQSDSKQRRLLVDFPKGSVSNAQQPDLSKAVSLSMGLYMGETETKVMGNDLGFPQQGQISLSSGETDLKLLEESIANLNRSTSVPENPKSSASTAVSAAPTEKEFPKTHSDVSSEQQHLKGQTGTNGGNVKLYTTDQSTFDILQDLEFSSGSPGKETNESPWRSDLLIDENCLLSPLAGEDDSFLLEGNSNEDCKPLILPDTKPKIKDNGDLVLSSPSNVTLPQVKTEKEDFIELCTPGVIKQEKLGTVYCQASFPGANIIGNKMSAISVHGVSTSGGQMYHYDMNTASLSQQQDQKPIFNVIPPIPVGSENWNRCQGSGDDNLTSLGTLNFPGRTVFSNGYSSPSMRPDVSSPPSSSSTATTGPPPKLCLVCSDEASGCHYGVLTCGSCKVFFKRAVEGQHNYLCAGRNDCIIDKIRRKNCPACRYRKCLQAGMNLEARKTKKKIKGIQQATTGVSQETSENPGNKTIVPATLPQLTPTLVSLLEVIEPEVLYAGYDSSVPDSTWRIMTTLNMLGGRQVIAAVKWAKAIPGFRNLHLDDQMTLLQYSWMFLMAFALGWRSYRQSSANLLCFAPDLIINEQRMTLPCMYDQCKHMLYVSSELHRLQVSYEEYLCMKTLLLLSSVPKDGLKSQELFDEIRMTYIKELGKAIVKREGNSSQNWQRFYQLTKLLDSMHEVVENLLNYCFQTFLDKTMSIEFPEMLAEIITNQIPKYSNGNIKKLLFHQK
Chain of Cytochrome P450 2D6 (Homo sapiens) (P10635 whole entry, looked up): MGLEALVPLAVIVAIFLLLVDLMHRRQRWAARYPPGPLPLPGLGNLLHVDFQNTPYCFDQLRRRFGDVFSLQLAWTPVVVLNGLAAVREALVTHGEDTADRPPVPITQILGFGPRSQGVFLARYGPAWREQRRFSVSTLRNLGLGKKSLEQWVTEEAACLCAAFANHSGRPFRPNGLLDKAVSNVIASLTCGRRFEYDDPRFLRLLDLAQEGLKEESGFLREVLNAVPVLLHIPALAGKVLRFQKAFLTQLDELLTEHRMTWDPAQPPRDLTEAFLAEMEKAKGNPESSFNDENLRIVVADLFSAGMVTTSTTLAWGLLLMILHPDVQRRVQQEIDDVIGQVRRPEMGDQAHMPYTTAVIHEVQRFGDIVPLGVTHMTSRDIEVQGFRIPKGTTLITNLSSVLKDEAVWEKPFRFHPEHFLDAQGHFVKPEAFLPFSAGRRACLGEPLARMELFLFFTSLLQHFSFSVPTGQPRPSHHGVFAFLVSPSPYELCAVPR
Chain of Cytochrome P450 3A4 (Homo sapiens) (P08684 whole entry, looked up): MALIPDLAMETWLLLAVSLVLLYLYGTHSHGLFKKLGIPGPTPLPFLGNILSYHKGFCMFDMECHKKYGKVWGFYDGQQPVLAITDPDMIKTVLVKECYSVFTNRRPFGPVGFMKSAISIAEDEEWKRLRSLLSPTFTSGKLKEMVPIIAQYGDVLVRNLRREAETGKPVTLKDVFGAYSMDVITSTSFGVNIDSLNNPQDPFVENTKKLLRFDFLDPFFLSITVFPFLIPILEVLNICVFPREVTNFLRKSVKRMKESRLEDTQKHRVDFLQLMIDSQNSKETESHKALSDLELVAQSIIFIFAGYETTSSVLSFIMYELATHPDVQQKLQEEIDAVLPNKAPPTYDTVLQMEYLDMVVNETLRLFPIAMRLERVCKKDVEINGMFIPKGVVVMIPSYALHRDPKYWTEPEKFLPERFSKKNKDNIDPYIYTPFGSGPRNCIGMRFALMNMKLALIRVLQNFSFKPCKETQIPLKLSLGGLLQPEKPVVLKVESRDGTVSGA
Chain of Peroxisome proliferator-activated receptor delta (Homo sapiens) (Q03181 whole entry, looked up): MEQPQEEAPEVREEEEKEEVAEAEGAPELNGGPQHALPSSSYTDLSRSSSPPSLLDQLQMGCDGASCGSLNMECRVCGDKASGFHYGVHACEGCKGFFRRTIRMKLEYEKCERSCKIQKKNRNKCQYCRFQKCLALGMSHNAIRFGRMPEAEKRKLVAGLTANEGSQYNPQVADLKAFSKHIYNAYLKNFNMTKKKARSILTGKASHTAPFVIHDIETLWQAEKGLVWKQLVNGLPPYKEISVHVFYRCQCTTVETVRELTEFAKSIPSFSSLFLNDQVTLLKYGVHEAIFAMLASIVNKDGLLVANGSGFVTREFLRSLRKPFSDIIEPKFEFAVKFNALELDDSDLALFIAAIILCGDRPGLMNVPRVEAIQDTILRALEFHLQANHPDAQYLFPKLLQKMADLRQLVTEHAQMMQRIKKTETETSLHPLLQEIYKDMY
Chain of Cytochrome P450 1A2 (Homo sapiens) (P05177 whole entry, looked up): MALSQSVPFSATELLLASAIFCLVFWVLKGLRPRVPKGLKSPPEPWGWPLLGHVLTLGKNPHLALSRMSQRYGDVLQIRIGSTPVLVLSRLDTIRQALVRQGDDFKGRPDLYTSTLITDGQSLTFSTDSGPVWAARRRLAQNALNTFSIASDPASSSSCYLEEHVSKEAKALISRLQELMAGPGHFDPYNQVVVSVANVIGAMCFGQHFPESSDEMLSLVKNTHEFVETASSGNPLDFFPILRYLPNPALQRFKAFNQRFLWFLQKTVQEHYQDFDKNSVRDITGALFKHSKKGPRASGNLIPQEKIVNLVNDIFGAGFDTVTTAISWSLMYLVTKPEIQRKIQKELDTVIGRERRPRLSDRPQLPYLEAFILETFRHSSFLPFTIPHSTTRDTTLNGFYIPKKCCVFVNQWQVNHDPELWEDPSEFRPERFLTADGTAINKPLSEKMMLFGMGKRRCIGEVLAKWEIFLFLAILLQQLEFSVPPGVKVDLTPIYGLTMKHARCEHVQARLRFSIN
Chain of Cytochrome P450 2C9 (Homo sapiens) (P11712 whole entry, looked up): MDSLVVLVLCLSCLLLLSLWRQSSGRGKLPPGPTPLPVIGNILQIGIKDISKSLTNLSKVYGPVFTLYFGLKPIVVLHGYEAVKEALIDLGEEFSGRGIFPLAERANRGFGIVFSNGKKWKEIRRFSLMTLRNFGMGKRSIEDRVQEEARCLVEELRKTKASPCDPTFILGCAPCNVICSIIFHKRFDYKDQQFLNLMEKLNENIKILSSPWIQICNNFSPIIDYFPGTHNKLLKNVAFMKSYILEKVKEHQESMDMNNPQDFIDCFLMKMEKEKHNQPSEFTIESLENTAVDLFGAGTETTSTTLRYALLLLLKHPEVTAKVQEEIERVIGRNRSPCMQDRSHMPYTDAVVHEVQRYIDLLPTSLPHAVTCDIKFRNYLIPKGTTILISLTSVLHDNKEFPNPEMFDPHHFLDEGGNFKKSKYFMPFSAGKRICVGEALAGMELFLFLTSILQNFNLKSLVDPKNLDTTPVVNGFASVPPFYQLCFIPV
Chain of DNA dC->dU-editing enzyme APOBEC-3G (Homo sapiens) (Q9HC16 whole entry, looked up): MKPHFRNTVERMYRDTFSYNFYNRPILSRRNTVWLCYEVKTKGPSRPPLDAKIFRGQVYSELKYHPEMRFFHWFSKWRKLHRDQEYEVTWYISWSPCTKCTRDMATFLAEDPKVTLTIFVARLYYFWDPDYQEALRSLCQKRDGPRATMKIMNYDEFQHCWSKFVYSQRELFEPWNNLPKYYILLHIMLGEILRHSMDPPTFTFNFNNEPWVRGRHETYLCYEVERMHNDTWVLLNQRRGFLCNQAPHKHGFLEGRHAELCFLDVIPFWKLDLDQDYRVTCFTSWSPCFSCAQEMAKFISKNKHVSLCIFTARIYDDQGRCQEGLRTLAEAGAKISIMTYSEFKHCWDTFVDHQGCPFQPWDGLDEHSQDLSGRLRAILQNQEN

CC[C@H](CC[C@@H](C)[C@H]1CCC2C3CCC4C[C@@H](O)CC[C@]4(C)C3CC[C@@]21C)C(C)C (stereo not given in full)
Potency [1]: inactive

CC(=O)O[C@H]1[C@H]2[C@@H](OC(=O)Cc3ccccc3)[C@@H](C)C[C@]2(OC(C)=O)C(=O)/C(C)=C/[C@@H]2[C@H](CC[C@@]13CO3)C2(C)C
Potency [2]: inactive

COc1cc2c(cc1O)C[C@H]1c3c(cc(OC)c(O)c3-2)CCN1C
Potency [3]: 10 µM (active) | Potency [4]: > 46 µM | Potency [5]: > 46 µM | Potency [6]: inactive | Potency [7]: 6.31 µM (active) | outcome [8]: inactive | Potency [1]: inactive | outcome [9]: inactive | Potency [10]: 12.6 µM (active) | outcome [11]: inactive | outcome [12]: inactive | Potency [13]: 5.01 µM (active) | Potency [14]: 3.98 µM (active) | outcome [15]: inactive | max response [16]: -3.09% | outcome [17]: inactive | Potency [18]: inactive | outcome [19]: inactive

CC(C)(O)[C@@H]1CC[C@](C)([C@H]2[C@@H](O)C[C@@]3(C)[C@@H]4C[C@H](O)[C@H]5C(C)(C)[C@@H](O[C@@H]6OC[C@@H](O)[C@H](O)[C@H]6O[C@@H]6O[C@H](CO)[C@@H](O)[C@H](O)[C@H]6O)CC[C@@]56C[C@@]46CC[C@]23C)O1
Potency [1]: inactive

C=C[C@H]1CN2CCc3c([nH]c4ccccc34)[C@H]2C[C@@H]1/C(=C\OC)C(=O)OC
Potency [1]: inactive | outcome [9]: inactive | Potency [10]: inactive | outcome [11]: inactive | outcome [12]: inactive | Potency [20]: 3.16 µM (active) | Potency [14]: 7.08 µM (active) | max response [16]: -1.5% | outcome [17]: inactive | outcome [19]: inactive | outcome [21]: inactive

CN(C)C/C=C/C(=O)Nc1cccc(C(OCCN2CCCCC2)c2cc3nccc(C(=O)O)c3s2)c1 (stereo not given)
Potency [2]: inactive

CCCCCCCC/C=C/CCCCCCCCCC(=O)O
Potency [1]: inactive

O=c1cc(-c2ccc(O)cc2)oc2cc(O[C@H]3OC(CO)C(O)C(O)C3O)cc(O)c12 (stereo not given in full)
Potency [1]: inactive

Cc1ccc(C(C)C)cc1
Potency [1]: inactive | Potency [22]: inactive

CCCCCCC/C=C/C(=O)CCc1ccc(O)c(OC)c1
Potency [1]: inactive | Potency [22]: inactive

O=C(/C=C/c1ccc(O)c2c1[C@H](C(=O)O)[C@@H](c1ccc(O)c(O)c1)O2)O[C@H](Cc1ccc(O)c(O)c1)C(=O)O
Potency [1]: inactive | Potency [22]: inactive

O=Cc1ccccc1O
Potency [1]: inactive | Potency [22]: inactive

COC1=C(OC)C(=O)C(C/C=C(\C)CC/C=C(\C)CC/C=C(\C)CC/C=C(\C)CC/C=C(\C)CC/C=C(\C)CC/C=C(\C)CC/C=C(\C)CC/C=C(\C)CCC=C(C)C)=C(C)C1=O
Potency [1]: inactive | Potency [22]: inactive

CC1=C2[C@H](/C=C(\C)C(=O)O)CC[C@@H](C)[C@H]2CC1
Potency [1]: inactive | Potency [22]: inactive

COc1ccc(/C=C/c2cc(OC)cc(=O)o2)cc1
outcome [23]: inactive | Potency [1]: inactive | Potency [22]: inactive

O=C(O)[C@H]1O[C@@H](Oc2c(-c3ccc(O)c(O)c3)oc3cc(O)cc(O)c3c2=O)[C@H](O)[C@@H](O)[C@@H]1O
Potency [1]: inactive | Potency [22]: inactive

CCCCCCCCC/C=C/C(=O)CCc1ccc(O)c(OC)c1
Potency [1]: inactive | Potency [22]: inactive

CC(C)(O)[C@@H]1CC[C@](C)([C@@H]2[C@H](O)C[C@]3(C)C4C[C@@H](O[C@H]5O[C@@H](CO)[C@H](O)[C@@H](O)[C@@H]5O)C5C(C)(C)[C@H](O[C@H]6OC[C@H](O)[C@@H](O)[C@@H]6O)CC[C@]56CC46CC[C@@]23C)O1 (stereo not given in full)
Potency [1]: inactive | Potency [22]: inactive

CCCCC[C@H](O)CC(=O)CCc1ccc(O)c(OC)c1
Potency [1]: inactive | Potency [22]: inactive

O=C(/C=C/c1ccc(O)c(O)c1)O[C@@H]1CC(O)(C(=O)O)C[C@@H](OC(=O)/C=C/c2ccc(O)c(O)c2)C1O (stereo not given in full)
Potency [1]: inactive | Potency [22]: inactive

O=c1cc(-c2ccc(O)cc2)oc2cc(O[C@@H]3O[C@H](CO)[C@@H](O)[C@H](O)[C@H]3O[C@@H]3OC[C@](O)(CO)[C@H]3O)cc(O)c12
Potency [1]: inactive | Potency [22]: inactive

CC(C)=CCC[C@](C)(O[C@@H]1O[C@H](CO)[C@@H](O)[C@H](O)[C@H]1O)[C@H]1CC[C@]2(C)[C@@H]1[C@H](O)C[C@@H]1[C@@]3(C)CC[C@H](O)C(C)(C)[C@@H]3[C@@H](O[C@@H]3O[C@H](CO)[C@@H](O)[C@H](O)[C@H]3O)C[C@]12C
Potency [1]: inactive | Potency [22]: inactive

CCCCCCCCCCCCCCCCCCCCCC(=O)O
Potency [1]: inactive | Potency [22]: inactive

O=c1cc(-c2ccc(O)c(O)c2)oc2cc(O[C@@H]3O[C@@H](CO)[C@@H](O)[C@@H](O)[C@H]3O)cc(O)c12
Potency [1]: inactive | Potency [22]: inactive

CC12CC3(O)OC(O1)C1(COC(=O)c4ccc(O)cc4)C3CC21OC1OC(CO)C(O)C(O)C1O (stereo not given)
Potency [1]: inactive | Potency [22]: inactive
